Only a selection was taken, and hits are over-represented in it overall.
ST2 IL33 inh = inhibitors of human ST2 (IL1RL1) binding to IL-33, primary screen, biochemical, AlphaLISA. Interleukin-1 receptor-like 1 (Homo sapiens), Q01638. AlphaLISA ST2-Fc/biotin-IL-33 interaction, 1 h. inhibition, % for hits at 17 µM. 78,000 tested, 2.3% active. AID 1259354, 2018; in the data active means inhibition above about 30%
Target sequence (Q01638 whole entry, looked up): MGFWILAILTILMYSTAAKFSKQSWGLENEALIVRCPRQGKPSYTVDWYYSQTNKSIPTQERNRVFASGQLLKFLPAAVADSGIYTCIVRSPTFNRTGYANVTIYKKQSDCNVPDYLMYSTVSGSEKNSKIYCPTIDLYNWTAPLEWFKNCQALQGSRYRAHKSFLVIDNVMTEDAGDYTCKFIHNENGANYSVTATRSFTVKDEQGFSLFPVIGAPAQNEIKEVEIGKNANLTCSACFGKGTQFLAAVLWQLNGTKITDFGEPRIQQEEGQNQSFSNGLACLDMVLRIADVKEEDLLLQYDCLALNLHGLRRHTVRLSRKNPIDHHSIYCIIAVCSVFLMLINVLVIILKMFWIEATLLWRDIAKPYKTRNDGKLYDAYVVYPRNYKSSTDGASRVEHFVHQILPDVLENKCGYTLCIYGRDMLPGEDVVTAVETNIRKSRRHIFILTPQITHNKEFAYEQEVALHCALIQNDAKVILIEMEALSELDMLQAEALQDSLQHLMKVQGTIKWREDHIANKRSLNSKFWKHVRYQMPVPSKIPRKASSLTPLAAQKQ
Starred values were filed as active, the others as inactive; i = inactive; ! = not active in a repeat.

SMILES | ST2 IL33 inh
Cc1ccc(NC(=O)c2cccc(Cl)c2Cl)cc1C | i
O=C(Nc1ccccc1-c1ccccc1)c1ccc(Br)o1 | i
Cc1sc2ncnc(NCCCN3CCOCC3)c2c1C | i
CCCOc1ccc(NC(=O)c2ccc(OC)cc2)cc1 | i
COc1ccc(OC)c(/C=C2/SC(=Nc3ccc(C)cc3)NC2=O)c1 | i
CC(=O)c1[nH]c(C)c(C(=O)N2CCOC(CCCC(C)C)C2)c1C (stereo not drawn) | i
COc1ccc(/C=C2\CCC/C(=C\c3ccc(OC)c(OC)c3)C2=O)cc1OC | 30%*
CCOc1ccc(CN2CCC(N3CCCC(C)C3)CC2)cc1 (stereo not drawn) | i
C=CCOc1ccc(/C=C2\SC(=O)N(CC(=O)N3CCOCC3)C2=O)cc1OC | 40%*
COc1ccc(C=C2C(=O)OC3(CCCCC3)OC2=O)cc1O | i
Cc1ncsc1C(=O)N1CCOC(Cc2cccc(C(F)(F)F)c2)C1 (stereo not drawn) | i
COC(=O)c1ccc(OC)c(-n2ccnc2C(C)C)c1 | i
CCCC(=O)Nc1ccc(Nc2nc(C)cc(Nc3ccc(OC)cc3)n2)cc1 | i
COc1cc(/C=C2/C(=O)N(c3ccccc3)N=C2C)ccc1OCCOCCOc1ccccc1 | 45%*
O=C(c1cc(O)c(O)c([N+](=O)[O-])c1)c1ccccc1F | i
CN(C)c1ccc(C(=O)Nc2nc3ccc4ccccc4c3s2)cc1 | i
Cc1nc(-c2cccnc2)ncc1C(=O)N1CCOC(C(F)(F)F)C1 (stereo not drawn) | i
CC1(C)OC(=O)C(=CNc2cccc(C(F)(F)F)c2)C(=O)O1 | i
CC(=O)n1c2ccccc2c2c1c1ccccc1n2C | i
COc1cc(C=Nc2c(-c3ccco3)nc3ccc(Cl)cn23)ccc1O | 43%*
Cc1c(C#N)c2ccccc2n1CC(=O)NCC1CCCO1 (stereo not drawn) | i
Cc1cccc(OC2CCN(C(=O)c3cn(Cc4c(F)cccc4F)nn3)CC2)c1 | i
COc1cc(/C=C2/NC(=O)NC2=O)cc(OC)c1O | i
CCOc1ccc(N2C(=O)S/C(=C\c3ccc(OC)cc3)C2=O)cc1 | i
C[C@@H](CC[C@@H]1[C@@]2(C)CCCC(C)(C)C2CC[C@@]1(C)O)CC(=O)O (stereo partly drawn) | i
SMILES | ST2 IL33 inh
COc1ccc(NC(=O)c2ccccc2Sc2ccc([N+](=O)[O-])cc2)cc1 | i
CC1(C)OC(=O)C(=CNc2ccc(C(=O)O)cc2)C(=O)O1 | i
Cc1ccc(CN2C(=O)SC(Nc3ccc(C)cc3)C2=O)cc1 (stereo not drawn) | i
O=C1CSC(c2ccccc2)N1c1ccc(Oc2ccccc2)cc1 (stereo not drawn) | i
COc1ccc(OC)c(N2C(=O)CC(N3CCN(c4ccc(F)cc4)CC3)C2=O)c1 (stereo not drawn) | 31%*
O=C(CCCn1c(=O)c2sccc2n(Cc2ccc(F)cc2)c1=O)NCc1ccco1 | 30%*!
O=[N+]([O-])c1cccc(C2NCCc3c2[nH]c2ccccc32)c1 (stereo not drawn) | i
Cc1cc([N+](=O)[O-])nn1CCCC(=O)Nc1ccc(F)cc1F | i
COc1ccc(C(=O)NC[C@H]2O[C@@H](CO)[C@@H](O)[C@H]2N2CCN(c3cccc(C(F)(F)F)c3)CC2)cc1 | i
CCOc1ccc(CN2C(=O)CCC2(C)C(=O)NC2CCCC2)cc1 (stereo not drawn) | i
O=c1[nH]c(-c2ccc(S(=O)(=O)O)cc2)c(-c2ccc(S(=O)(=O)O)cc2)[nH]1 | i
CCOC(=O)Cn1c(=O)n(-c2ccc(F)cc2)c2nc(-c3cccc(F)c3)nc(C(N)=O)c21 | i
Cc1nn(-c2ccccc2)c(C)c1CC(=O)O | i
COc1ccc(N2CC(NC(=O)c3ccco3)CC2=O)cc1 (stereo not drawn) | i
Cc1cnc(C(=O)N2CCCC3(CC2)CNC(=O)O3)cn1 (stereo not drawn) | i
CNc1ncc(CN(C)c2nc(-c3cccnc3)nc3c2cnn3C)cn1 | 46%*
Cc1ccccc1OCC(=O)Nc1ncc(Cc2ccccc2Cl)s1 | i
CC(C)CN1C(=O)c2ccc(S(=O)(=O)c3ccc4c(c3)C(=O)N(CC(C)C)C4=O)cc2C1=O | i
N#Cc1ccc(CN2CCCN(S(=O)(=O)c3ccc(Br)s3)CC2)cc1 | i
CCn1cnc2sc(C(=O)Oc3ccc(C#N)cc3)c(C)c2c1=O | i
CC(C)c1cc(N2CCCC3(CC2)CNC(=O)O3)nc(C(F)(F)F)n1 (stereo not drawn) | i
CCOc1ccccc1N1CCN(Cc2ccc([N+](=O)[O-])cc2)CC1 | i
O=C(CN1C(=O)/C(=C\c2cccc(Cl)c2)Sc2ccccc21)NCCN1CCOCC1 | 36%*
Cn1c(=O)c2c(nc(NCC3CCCO3)n2Cc2cccc3ccccc23)n(C)c1=O (stereo not drawn) | i
O=C(CSc1ccc2nnc(-c3cccnc3)n2n1)N1CCCC(c2ccccc2)CC1 (stereo not drawn) | 36%*
COc1ccc(C(=O)N2CCC(n3nccc3NC(=O)CCc3ccccc3)CC2)o1 | i

Screens as filed in PubChem BioAssay.
